Among the test systems are NCI-H23 lung; NCI-H226 lung; NCI-H322M lung; HOP-62 NSCLC; NCI-H460 lung; HOP-92 NSCLC; NCI-H522 lung; A549/ATCC NSCLC; 786-0 renal; COLO 205 colon; DU-145 prostate; K-562 leukemia; MALME-3M melanoma; MDA-MB-231 breast; RXF 393 renal; SF-268 CNS; SF-295 CNS; SF-539 CNS; UACC-257 melanoma; M14 melanoma.
Test in all cases: NCI-60 one-dose screen, 48 h (100 = growth as untreated, 0 = no growth, -100 = all killed)
Conditions in all cases: 10 µM unless noted

Consider 8 compounds from PubChem BioAssay (NCI).

SMILES strings stand for the structures. The panel holds about 83,000 compounds, 20% with a hit somewhere; the sample as a whole holds those more often.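 In brief: 96-well plates, 48 h treatment, single concentration, percent growth endpoint.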 Unmarked numbers belong to inactive results. Active and inactive are the calls of the source. The calls were made as follows: active = growth percent below 10; inactive = the rest.

On to `Cc1ccc(-c2[nH][nH]c(=O)c2-c2nc3ccccc3s2)cc1`, for which the growth is 96.2% in the assay on NCI-H23 lung; 95.1% in the assay on NCI-H226 lung; 105% with NCI-H322M lung; 99.2% in the assay with HOP-62 NSCLC; 105% in the assay with NCI-H460 lung; 105% with HOP-92 NSCLC. The growth with NCI-H522 lung is 89.2%; with A549/ATCC NSCLC, 107%; in the assay on 786-0 renal, 101%; in the assay with COLO 205 colon, 106%; in the assay on DU-145 prostate, 111%; with K-562 leukemia it was 100%. In addition, the growth was 96.5% with MALME-3M melanoma; 99.1% in the assay on MDA-MB-231 breast; 101% in the assay on RXF 393 renal; 103% in the assay on SF-268 CNS; 101% in the assay on SF-295 CNS; 100% with SF-539 CNS. Also, the growth in the assay on UACC-257 melanoma was 104%; with M14 melanoma it was 98.1%.

Regarding `O=C(O)c1ccc(NCc2cn(-c3ccc(C(F)(F)F)cc3)nc2-c2ccc(C(=O)O)cc2)cc1`, the growth in the assay with NCI-H23 lung was 107%; in the assay on NCI-H226 lung, 111%; in the assay on NCI-H322M lung it was 106%; with HOP-62 NSCLC, 101%; in the assay on NCI-H460 lung, 103%; with HOP-92 NSCLC, -7.09% (active). The growth was 93.1% in the assay with NCI-H522 lung; 106% in the assay with A549/ATCC NSCLC; 105% with 786-0 renal; 119% with COLO 205 colon; 115% in the assay on DU-145 prostate; 105% with K-562 leukemia. Besides, the growth in the assay with MALME-3M melanoma was 127%; with MDA-MB-231 breast, 111%; in the assay with RXF 393 renal it was 112%; with SF-268 CNS it was 97.8%; in the assay with SF-295 CNS, 100%; in the assay on SF-539 CNS, 97%. In addition, the growth is 109% with UACC-257 melanoma and 106% with M14 melanoma.

In the case of `O=C(Nc1cccc(C2=NCCN2)c1)c1ccc(-c2ccc(C(=O)Nc3cccc(C4=NCCN4)c3)cc2)cc1`, the growth is 73% in the assay on NCI-H23 lung; 84% in the assay on NCI-H226 lung; 93.8% in the assay with NCI-H322M lung; 113% in the assay with HOP-62 NSCLC; 37.8% in the assay on NCI-H460 lung; 90.9% in the assay with HOP-92 NSCLC. Besides, the growth was 60.5% in the assay with NCI-H522 lung; 74.9% in the assay with A549/ATCC NSCLC; 86.2% in the assay on 786-0 renal; 43.9% in the assay on COLO 205 colon; 39.1% in the assay with DU-145 prostate; 35.5% with K-562 leukemia. For the same compound, the growth in the assay on MALME-3M melanoma was 9.06% (active); in the assay with MDA-MB-231 breast, 79.6%; with RXF 393 renal it was 122%; in the assay with SF-268 CNS it was 90.2%; with SF-295 CNS, 71.1%; in the assay with SF-539 CNS, 97.5%. Further, the growth with UACC-257 melanoma was 36.7%; in the assay on M14 melanoma it was 77.7%.

As to `COC(=O)N[C@H]1CCc2c(Cl)c(OC)c(OC)c(OC)c2-c2ccc(SC)c(=O)cc21`, the growth in the assay on NCI-H23 lung is 34%; with NCI-H226 lung, 22.7%; in the assay with NCI-H322M lung, 35.4%; with HOP-62 NSCLC, 38%; with NCI-H460 lung it was -11.4% (active); in the assay with HOP-92 NSCLC, 1.96% (active). Also, the growth was 21.7% in the assay on NCI-H522 lung; 19.8% in the assay on A549/ATCC NSCLC; 7.29% (active) with 786-0 renal; -24.3% (active) with COLO 205 colon; -11.1% (active) in the assay with DU-145 prostate; 7.05% (active) in the assay with K-562 leukemia. The growth with MALME-3M melanoma is 36.8%; with MDA-MB-231 breast, -2.11% (active); with RXF 393 renal, 20.3%; in the assay with SF-268 CNS, 20.2%; in the assay on SF-295 CNS it was 12%; with SF-539 CNS it was -0.571% (active). The growth is 68.3% in the assay on UACC-257 melanoma and 0.0864% (active) in the assay with M14 melanoma.

For `Cc1cnc(C(=O)Nc2nc3ccc(S(=O)(=O)Nc4ccc(C5(C(F)(F)F)CC5)cc4)cc3[nH]2)cn1`, the growth in the assay on NCI-H23 lung was 33.9%; with NCI-H226 lung, 13.2%; in the assay on NCI-H322M lung it was 33.9%; in the assay with HOP-62 NSCLC, 21.1%; in the assay on NCI-H460 lung, 0.982% (active); in the assay on HOP-92 NSCLC, 32.8%. The growth is 16% in the assay with NCI-H522 lung; 23.7% in the assay with A549/ATCC NSCLC; 26.2% with 786-0 renal; -1.76% (active) in the assay with COLO 205 colon; 1.12% (active) in the assay with DU-145 prostate; 10% with K-562 leukemia. In addition, the growth was 32.2% with MALME-3M melanoma; 47.2% in the assay with MDA-MB-231 breast; -17.4% (active) in the assay with RXF 393 renal; 47% with SF-268 CNS; 20.6% with SF-295 CNS; -1.85% (active) in the assay on SF-539 CNS. Further, the growth was 57.7% in the assay on UACC-257 melanoma and 6.68% (active) in the assay on M14 melanoma.

As to `C#CCNC(=O)[C@]1(C)CC[C@]2(C)CC[C@@H]3C(=CC[C@H]4[C@@]3(C)CC[C@H]3C(C)(C)C(=O)CC[C@]43C)[C@@H]2C1`, the growth in the assay with NCI-H23 lung is 91%; in the assay with NCI-H226 lung, 98.7%; in the assay with NCI-H322M lung, 90.9%; in the assay on HOP-62 NSCLC, 101%; in the assay on NCI-H460 lung it was 97.6%; in the assay on HOP-92 NSCLC it was 99.9%. For the same compound, the growth was 79.8% in the assay on NCI-H522 lung; 91.6% in the assay on A549/ATCC NSCLC; 89.8% in the assay on 786-0 renal; 101% in the assay with COLO 205 colon; 98.8% with DU-145 prostate; 63.7% with K-562 leukemia. Also, the growth is 114% in the assay on MALME-3M melanoma; 98% with MDA-MB-231 breast; 116% in the assay on RXF 393 renal; 95.7% in the assay on SF-268 CNS; 107% with SF-295 CNS; 102% in the assay with SF-539 CNS. The growth in the assay on UACC-257 melanoma was 98.7%; with M14 melanoma, 95.8%.

Take `COc1cc2c(-c3cc4c(cc3CNCCc3ccc5c(c3)OCO5)OCO4)cccc2c(OC)c1O`: the growth in the assay with NCI-H23 lung is 80.5%; in the assay with NCI-H226 lung, 92.2%; with NCI-H322M lung, 84.6%; in the assay with HOP-62 NSCLC, 70.9%; in the assay with NCI-H460 lung it was 91.2%; in the assay with HOP-92 NSCLC it was 66.4%. Further, the growth was 79.1% with NCI-H522 lung; 92.3% with A549/ATCC NSCLC; 90.1% with 786-0 renal; 117% with COLO 205 colon; 95.8% in the assay with DU-145 prostate; 20% in the assay on K-562 leukemia. For the same compound, the growth is 103% in the assay on MALME-3M melanoma; 69.4% in the assay on MDA-MB-231 breast; 74.9% in the assay on RXF 393 renal; 68% in the assay on SF-268 CNS; 92.2% with SF-295 CNS; 88.4% in the assay on SF-539 CNS. The figures for the growth in the assay on UACC-257 melanoma and in the assay with M14 melanoma were 96.1% and 84.4%, respectively.

In the case of `COc1cc2nc(-c3ccc(Cl)cc3)cc(OCCCN3CCCC3)c2cc1OC`, the growth in the assay on NCI-H23 lung was 62.8%; in the assay with NCI-H226 lung, -13.5% (active); in the assay with NCI-H322M lung, 58.5%; in the assay on HOP-62 NSCLC, 45.3%; in the assay with NCI-H460 lung, 25.2%; with HOP-92 NSCLC, 25%. Further, the growth in the assay with NCI-H522 lung was 38.1%; with A549/ATCC NSCLC, 41.5%; in the assay with 786-0 renal it was 67.4%; with COLO 205 colon it was 21.5%; in the assay with DU-145 prostate it was 41.7%; in the assay with K-562 leukemia, 21.1%. The growth is 50% with MALME-3M melanoma; 21.5% with MDA-MB-231 breast; 42.8% in the assay with RXF 393 renal; 54.5% in the assay on SF-268 CNS; -17% (active) with SF-295 CNS; 42.6% in the assay on SF-539 CNS. The growth in the assay with UACC-257 melanoma is 31.7%; in the assay with M14 melanoma it was -29.7% (active).
